# Assay outcomes deposited in PubChem BioAssay by National Center for Advancing Translational Sciences (NCATS).
# RORgamma inh – qHTS for inhibitors of ROR gamma transcriptional activity. Nuclear receptor ROR-gamma (Mus musculus), P51450. Drosophila S2 Gal4-RORgamma UAS-luciferase reporter, 20 h. Potency, µM (doses to about 53.6 µM), for inactives: top-dose activity change, negative = inhibition, hits mostly inhibitors. hit rate 5.4% among 310,000. AID 2551, 2010; further: potency means the concentration at half of the fitted maximal effect; nearly all actives have a fitted effect of over 60% in size
# Target sequence (P51450 whole entry, looked up, the tested form may be a part): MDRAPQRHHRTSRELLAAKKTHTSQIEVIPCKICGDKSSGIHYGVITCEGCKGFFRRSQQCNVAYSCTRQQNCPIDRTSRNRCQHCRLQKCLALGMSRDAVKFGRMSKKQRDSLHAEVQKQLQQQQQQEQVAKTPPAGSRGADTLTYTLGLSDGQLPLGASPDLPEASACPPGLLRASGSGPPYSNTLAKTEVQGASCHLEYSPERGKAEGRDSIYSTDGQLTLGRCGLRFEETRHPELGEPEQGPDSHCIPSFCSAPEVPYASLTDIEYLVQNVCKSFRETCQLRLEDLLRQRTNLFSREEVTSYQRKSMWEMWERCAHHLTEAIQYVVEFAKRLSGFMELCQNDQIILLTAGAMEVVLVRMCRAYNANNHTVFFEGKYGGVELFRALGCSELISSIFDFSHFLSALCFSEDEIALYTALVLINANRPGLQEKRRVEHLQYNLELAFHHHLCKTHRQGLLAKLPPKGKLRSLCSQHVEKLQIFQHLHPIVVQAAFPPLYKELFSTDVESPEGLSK
#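 Schneider cells (Drosophila), stable Gal4 DBD–ROR gamma + UAS-luc; 1 hr cmpd preincubation; Cu2+ induction 700 uM final; 20 hr ambient; luminescence.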
# IL-1B inflam inh – qHTS for Inhibitors of Inflammasome Signaling: IL-1-beta AlphaLISA Primary Screen | THP-1 LPS/ATP IL-1B secretion, AlphaLISA, 16 h; stronger effect = lower value | activity change, % at 57.5 µM | hit rate 4.7% among 360,000; in the data active means activity change below about -50%; inconclusive means mostly about -30% to -49%
#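 THP-1 cells pretreated 1 hr with compounds (up to 57.5 uM final), then stimulated with LPS (250 ng/mL final) plus ATP (1.25 mM final); secreted IL-1B measured by AlphaLISA after 16 hr, decreased signal indicating inhibition.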
# TDP1 cell CPT – qHTS for Inhibitors of human tyrosyl-DNA phosphodiesterase 1 (TDP1): qHTS in cells in presence of CPT; Potency, µM (highest dose often 46.2 µM), for the others: top-dose activity change, negative = growth inhibition, hits mostly inhibitors; hit rate 12% among 420,000; chicken DT40 Tdp1-/-;hTDP1 cells + 20 nM CPT, ATP luminescence, 48 h; further: potency means the concentration at half of the fitted maximal effect; nearly all actives have a fitted effect of over 55% in size
#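 Chicken DT40 Tdp1-/- cells stably complemented with human TDP1 were seeded at 400 cells/well in medium containing 20 nM camptothecin, exposed to pin-transferred compounds, and grown at 37 °C for at least 48 hr. Viability was read as ATP luminescence.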
# LDHA inh – qHTS assay for inhibitors of human lactate dehydrogenase; L-lactate dehydrogenase A chain (Homo sapiens), P00338; activity change, % (values are at about 110 or 230 µM); purified LDHA, NADH/diaphorase-resazurin fluorescence; stronger effect = lower value; hit rate 0.15% among 480,000; in the data active means activity change below about -30%; inconclusive means mostly about -25% to -30%;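 further: plate controls were DMSO wells for no effect and wells without enzyme for full effect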
#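 Enzyme activity of human lactate dehydrogenase 5 (2 nM; 0.06 mM NADH, 0.2 mM pyruvate, 5 min, RT) is measured via a resazurin/diaphorase fluorescence readout of residual NADH.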
# Gal4-VP16 FLuc – VP16 counterscreen qHTS for inhibitors of ROR gamma transcriptional activity; Potency, µM (series often up to 53.6 µM), for the others: top-dose activity, negative = inhibition, hits mostly inhibitors; Drosophila S2 Gal4-VP16 UAS-luciferase, luminescence, 20 h; AID 2546, 2010; hit rate 3.5% among 310,000;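 further: Gal4-VP16 expression switched on by copper sulfate through the metallothionein promoter; potency means the concentration at half of the fitted maximal effect; nearly all actives have a fitted effect of over 50% in size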
# TDP1 cell noCPT – qHTS for Inhibitors of human tyrosyl-DNA phosphodiesterase 1 (TDP1): qHTS in cells in absence of CPT; Potency, µM (top dose mostly 46.2 µM), for the others: at the highest dose activity change, negative = growth inhibition, most hits filed as inhibitors; DT40 Tdp1-/- hTDP1 cells, no CPT, ATP luminescence, 48 h; hit rate 15% among 420,000; further: potency means the concentration at half of the fitted maximal effect; nearly all actives have a fitted effect of over 55% in size
#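 Growth of hTDP1-complemented DT40 Tdp1-knockout cells is measured by ATP luminescence after at least 48 hr compound exposure at 37 °C, with DMSO substituting for the 20 nM CPT used in the parallel screen.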
# * hit, by the source's call; ? = inconclusive; nt = not tested or not shown; [ ] = dose if it differs, or a comment. Hits are enriched below; roughly 18% of the tested compounds scored in any of these assays. Unless noted, the call rests on the fitted dose curve; in most records, active means well fitted curve in the direction sought with a large enough effect; inconclusive means small, poorly fitted or top-dose-only effect, or another doubt; inactive means no such curve, though single readings can be large; an effect the other way counts as inactive or inconclusive. Unless noted, on the % scale 0 is the no-effect control and ±100 the full control effect.
SMILES,RORgamma inh,IL-1B inflam inh,TDP1 cell CPT,LDHA inh,Gal4-VP16 FLuc,TDP1 cell noCPT
COC(=O)c1c(NC(=O)CN2C(=O)NC3(CCCCC3C)C2=O)sc2c1CCC2 (stereo unspecified),nt,-52*,?,-4,nt,?
O=c1c2cccnc2[nH]c(=S)n1CCC1=CCCCC1,0.89µM*,0,?,-1,1.6µM*,?
CCOc1c(Cl)cc(CNCc2cccc(C#N)c2)cc1OC,nt,nt,nt,3,nt,nt
CCn1c2ccccc2c2cc(NC(=O)CNCC3CCCO3)ccc21 (stereo unspecified),17%,-52*,?,-15,-15%,?
COc1ccc(NC(=O)CCc2c(C)c3ccc(OC)cc3oc2=O)c(OC)c1,nt,nt,nt,6,nt,nt
O=C(Nc1cccc(O)c1)c1cc(-c2ccccc2Cl)on1,0.22µM*,?,-15%,-3,1.3µM*,-5%
O=C(CCCCCn1c(=S)[nH]c2cc3c(cc2c1=O)OCO3)N1CCN(C(=O)c2ccco2)CC1,-12%,0,-23%,-5,9%,-29%
Cc1ccc2nc(-c3ccc(NC(=O)C4CCC(C)(C(=O)O)C4(C)C)cc3)sc2c1 (stereo unspecified),nt,nt,nt,2,nt,nt
COC(=O)C(C)(C)NC(=O)c1cccc(CS(C)(=O)=O)c1,nt,nt,nt,-2,nt,nt
COc1ccc(Cl)cc1Nc1nc(-c2sc(NC(=O)c3ccccc3)nc2C)cs1,-3%,nt,nt,nt,-6%,nt
O=C(NC(=S)Nc1ccc(S(=O)(=O)N2CCCC2)cc1)C1CC1,10µM*,-26,?,1,-1%,?
CCOc1cc(N2C(=O)CC3CS(=O)(=O)CC32)c(OCC)cc1NC(=O)c1ccccc1 (stereo unspecified),-2%,21,?,14,-9%,21µM*
Cn1ncc2c(NCc3ccccc3)nc(NCCCO)nc21,-11%,-25,-9%,-1,-8%,11%
Oc1ccc(Br)cc1-c1n[nH]c(=S)n1Cc1ccccc1,10µM*,-6,-11%,1,-8%,-29%
CC1(C(=O)N2CCN(c3ccc([N+](=O)[O-])cc3)CC2)CC1(Cl)Cl (stereo unspecified),?,-11,?,-1,12%,?
COc1ccc(-c2cn3nc4c(nc3n2)CCCC4)cc1,?,-12,?,15,1.3µM*,?
CCN1C(=O)C(Cc2c(OC)cc(OC)cc2OC)c2ccccc21 (stereo unspecified),nt,nt,nt,4,nt,nt
O=C(N/N=C\c1ccc(-c2ccccc2[N+](=O)[O-])o1)C1COc2cc3ccccc3cc2O1 (stereo unspecified),?,7,?,20,-15%,?
Cn1c(=O)c2cc(C(=O)Nc3nc(-c4ccc(C(C)(C)C)cc4)cs3)cnc2n(C)c1=O,nt,nt,nt,-6,nt,nt
CCCn1nnnc1NCc1ccc(F)cc1,-25%,8,1%,-2,-5%,6%
CC(Oc1ccc(Cl)cc1Cl)c1ccnc2nc(N3CCOCC3)nn12 (stereo unspecified),?,-52*,?,-3,-8%,18µM*
O=C(NCCC1=CCCCC1)c1ccc(F)cc1,?,-20,?,-4,11µM*,?
CCN(CC)c1ccc(/C=C/c2sc3ccccc3[n+]2CCCCI)cc1,nt,nt,0.63µM*,-3,nt,0.45µM*
COc1ccccc1NS(=O)(=O)c1cc(NC(=O)Nc2ccc(Cl)cc2Cl)ccc1N1CCCCC1,32%,-5,?,-5,-6%,?
COc1cccc(-c2cc(-c3cccnc3)nc(N)c2C#N)c1,12%,?,2%,-2,-10%,-9%
SMILES,RORgamma inh,IL-1B inflam inh,TDP1 cell CPT,LDHA inh,Gal4-VP16 FLuc,TDP1 cell noCPT
O=C(c1cccs1)N1C[C@@H](O)[C@H](n2cc(C3CC3)nn2)C[C@@H]1c1ccc(Cl)cc1,nt,11,-3%,-2,nt,-32%
N#C/C(=C/c1ccc(OC(F)(F)F)cc1)c1nc2ccccc2[nH]1,nt,nt,nt,2,nt,nt
COC(=O)C1=C(C)N(Cc2ccccc2)C(=NCc2cc(OC)c(OC)c(OC)c2)N[C@H]1CCc1ccccc1,-18%,-58*,21µM*,-2,-4%,16µM*
CC(=O)N(C(C)=O)N1C(=O)/C(=C/c2ccc(Cl)cc2)SC1=S,8%,0,?,?,-21%,?
O=C(NCCN1CCC(n2c(=O)[nH]c3ccccc32)CC1)c1ccccc1Cl,nt,-23,?,-1,nt,?
COc1ccc2[nH]cc(CCNc3ccnc(-c4ccc5c(c4)OCO5)n3)c2c1,38%,nt,?,nt,2%,?
CCCCNC(=S)N/N=C/c1ccc(OCC(=O)Nc2c(C)cc(C)cc2C)c(OC)c1,?,27,-28%,-7,5µM*,?
Cc1ccc2c(c1)COc1c3ccc(C(=O)NC(C)C)cc3nn1-2,-26%,-2,?,0,-21%,10µM*
Cc1ccc(S(=O)(=O)NC2=C(N3CCN(Cc4ccccc4)CC3)C(=O)c3ccccc3C2=O)cc1,1%,-11,23µM*,14,9%,16µM*
O=C(NC(c1ccc(-c2ccccc2)cc1)c1cnccn1)C1CCN(CCCOc2ccccc2)CC1 (stereo unspecified),nt,-21,23µM*,-2,nt,13µM*
O=C(O)C1CCN(C(=O)c2ccc(Cl)cc2)CC1,1%,19,1%,-3,3%,3%
Cc1cccc(C)c1NC(=S)NCCSc1ccc(Cl)cc1,2.5µM*,-72*,?,-8,?,?
COc1ccccc1C(=O)NCCC(=O)Nc1nc2ccccc2[nH]1,nt,?,3%,2,nt,?
COCCNC(=O)/C(C#N)=C/c1cc(Br)c(O)c(OC)c1,-11%,23,4%,-3,4%,-2%
CCN(CC)C(=O)CN(c1cc2c(cc1OC)oc1ccccc12)S(=O)(=O)c1ccccc1,2%,-12,18µM*,-2,-6%,?
Cc1nnc(NC(=O)c2cc(-c3ccccn3)nc3ccccc23)s1,nt,nt,nt,8,nt,nt
Cc1c(CCC(=O)O)c(=O)oc2cc3occ(-c4ccc(Cl)cc4)c3cc12,12%,-9,-3%,-14,-3%,-2%
O=C(N/N=C/c1cccc2ccccc12)c1ccncc1,-22%,-2,2%,-2,-4%,-16%
NC(=O)c1ccsc1NC(=O)COC(=O)Cc1cccc2ccccc12,-28%,3,9.2µM*,2,4.5µM*,10µM*
CCOc1cccc(C=Nc2cc(C)cc(C)c2O)c1O,-16%,0,15µM*,5,-8%,?
COCCOC(=O)c1ccc(NC(=O)COc2ccc3c(C)cc(=O)oc3c2)cc1,nt,nt,nt,3,nt,nt
Cc1cnc(C=NNC(N)=S)c2cccc(N)c12,nt,62,3.3µM*,34,nt,3.7µM*
CCCOc1ccc(CCc2n[nH]c(=S)n2Cc2ccccc2)cc1,2µM*,-10,?,5,1.3µM*,21µM*
